This is one part of a sample in which hits are shown more often than they occur.
U2OS ROS induce = cancer cell ROS induction; U2OS ROS induction, H2DCF-DA fluorescence; ROS induction (% of piperlongumine), % at 10 µM; actives 2% (n = 46,000); in the data active = ROS induction above about 79%, passing the limit was not always enough
Large screens that a line does not name were inactive.

Cc1noc(C)c1NC(=O)N(C)C[C@@H]1Oc2ccc(NC(=O)Nc3cccc4ccccc34)cc2C(=O)N([C@H](C)CO)C[C@H]1C	none
C[C@H](CO)N1C[C@H](C)[C@@H](CN(C)C(=O)Nc2ccc(C(C)(C)C)cc2)OCc2cnnn2CCCC1=O	none
COc1ccc2c(c1)c(=O)oc1cc(OC(C)C)ccc12	U2OS ROS induce 114
COC(=O)c1cn(C)c2ccc(S(=O)(=O)N3CCCCC3)cc2c1=O	none
COc1cccc(OC)c1C(=O)NC(=S)NCc1cccnc1	none
C[C@H](CO)N1C[C@H](C)[C@H](CN(C)Cc2ccc(-c3ccccc3)cc2)Oc2ccc(NC(=O)Cc3cn(C)c4ccccc34)cc2CC1=O	none
O=C(N/N=C/c1cccc(O)c1)c1ccccn1	none
CC(=O)N[C@H]1[C@H](O[C@H]2CC[C@@]3(C)C(CC[C@]4(C)C3CC=C3[C@@H]5CC(C)(C)CC[C@]5(C(=O)OC5OCC(O)C(O)C5O)C(O)C[C@]34C)C2(C)C)O[C@H](COC2OCC(O)C(OC3OCC(O)C(O)C3O)C2O)[C@@H](O[C@@H]2O[C@@H](C)[C@H](O)[C@@H](O)[C@H]2O[C@@H]2O[C@@H](C)[C@H](O)[C@@H](O)[C@H]2O)[C@@H]1O (stereo not given in full)	none
Cc1noc(C)c1NC(=O)Nc1ccc2c(c1)C(=O)N([C@H](C)CO)C[C@H](C)[C@H](CN(C)C(=O)Nc1ccc(C(F)(F)F)cc1)OCCCC[C@@H](C)O2	none
COCCOC(=O)N1C(=O)[C@@]2(c3ccccc31)[C@H](c1ccccc1OCCO)N1[C@H](c3ccccc3)[C@H](c3ccccc3)OC(=O)[C@H]1[C@@H]2C(=O)N1CCN(c2ncccn2)CC1	U2OS ROS induce 111
CC(C)NC(=O)Nc1ccc2c(c1)CC(=O)N([C@H](C)CO)C[C@H](C)[C@H](CN(C)Cc1ccncc1)O2	U2OS ROS induce 113
C[C@@H]1CN([C@H](C)CO)C(=O)Cc2cc(NC(=O)NC3CCCCC3)ccc2O[C@@H]1CN(C)C(=O)NC1CCCCC1	none
C[C@@H]1CN([C@H](C)CO)C(=O)Cc2cc(NC(=O)Cc3cn(C)c4ccccc34)ccc2O[C@@H]1CN(C)CC1CC1	U2OS ROS induce 123.8
C[C@H]1CN([C@@H](C)CO)C(=O)Cc2cc(NS(=O)(=O)c3ccc(F)cc3)ccc2O[C@H]1CN(C)S(=O)(=O)c1ccccc1	U2OS ROS induce 106
Cc1cccc(-n2ncc3c(NCCc4ccccc4)ncnc32)c1	none
Cc1ccc(S(=O)(=O)N(C)C[C@@H]2Oc3ccc(NS(=O)(=O)c4ccc(Cl)cc4)cc3CC(=O)N([C@@H](C)CO)C[C@@H]2C)cc1	none
CC(=O)Nc1ccc(NC(=O)CCSc2ccccc2)cc1	none
COc1ccccc1CN(C)C[C@@H]1OCc2cnnn2CCCC(=O)N([C@H](C)CO)C[C@H]1C	none
COCCOC(=O)N1C(=O)[C@@]2(c3cc(C#CCC(C(=O)OC)C(=O)OC)ccc31)[C@H](c1ccc(OCCO)cc1)N1[C@H](c3ccccc3)[C@H](c3ccccc3)OC(=O)[C@H]1[C@@H]2C(=O)N1CCN(c2ncccn2)CC1	U2OS ROS induce 112
C[C@H]1CN([C@@H](C)CO)C(=O)c2cc(NC(=O)Nc3ccc(C(F)(F)F)cc3)ccc2O[C@@H]1CN(C)C	none
CCOC(=O)c1sc(SC)c2c1CC(c1ccc(OC)cc1)CC2=O (stereo not given)	U2OS ROS induce 136
Cc1noc(C)c1NC(=O)Nc1ccc2c(c1)CC(=O)N([C@@H](C)CO)C[C@H](C)[C@H](CN(C)S(=O)(=O)c1cccs1)O2	none
C[C@H](CO)N1C[C@H](C)[C@H](CN(C)C(=O)Nc2ccc(F)cc2)Oc2ccc(NC(=O)c3ccncc3)cc2CC1=O	none
COCCOC(=O)N1C(=O)[C@@]2(c3cc(C#CC4=CCCCC4)ccc31)[C@H](c1ccc(O)cc1)N1[C@H](c3ccccc3)[C@H](c3ccccc3)OC(=O)[C@H]1[C@@H]2C(N)=O	none
C[C@@H]1CN([C@H](C)CO)C(=O)Cc2cc(NC(=O)Cc3cn(C)c4ccccc34)ccc2O[C@@H]1CN(C)Cc1ccncc1	none
Cc1ccccc1NC(=O)C(CC(C)C)N1C(=O)c2ccccc2C1=O (stereo not given)	none
C[C@@H]1CN([C@@H](C)CO)C(=O)c2cccc(NC(=O)CCCCCC(=O)Nc3ccccc3N)c2O[C@H]1CN(C)Cc1ccc2c(c1)OCO2	U2OS ROS induce 104.8
COC(=O)c1sccc1NC(=O)C1CCCS1 (stereo not given)	none
C[C@@H]1CCCCO[C@H](CN(C)Cc2ccc3c(c2)OCO3)[C@@H](C)CN([C@H](C)CO)C(=O)c2cc(NC(=O)C3CCCCC3)ccc2O1	none
Cc1ccc(CSCc2ccc(C(=O)NCCc3ccccc3)o2)cc1	none
C=CCN1C(=O)[C@]2(O[C@H](CCO)[C@@H]([Si](C)(C)c3ccc(OC)cc3)[C@@H]2C)c2ccccc21	none
COc1ccc(NC(=O)N(C)C[C@H]2Oc3ccc(NC(=O)c4ccncc4)cc3CC(=O)N([C@@H](C)CO)C[C@@H]2C)cc1	none
CCN1CCN(C(=O)C2CCN(S(=O)(=O)c3ccc4c(c3)nc(C)n4C3CCCC3)CC2)CC1	none
C[C@@H]1CN([C@H](C)CO)C(=O)Cc2cc(NC(=O)Cc3cn(C)c4ccccc34)ccc2O[C@H]1CN(C)Cc1ccccc1	none
Nc1nc(CSc2nnc3c(n2)[nH]c2ccccc23)cs1	none
COc1ccccc1CN(C)C[C@H]1OCc2cnnn2CCCC(=O)N([C@H](C)CO)C[C@H]1C	U2OS ROS induce 113
CCCCCCCCC/C=C/CCCCC(=O)C1C(=O)CCC(O)C1=O (stereo not given)	none
C[C@@H]1CN([C@@H](C)CO)C(=O)c2cccc(NC(=O)CCCCCC(=O)Nc3ccccc3N)c2O[C@@H]1CN(C)C(=O)NC1CCCCC1	none
COc1cc(CO)ccc1OCC(=O)Nc1ccc(C)cc1	U2OS ROS induce 122
CSc1cccc(NC(=O)C(C)NS(=O)(=O)c2ccccc2)c1 (stereo not given)	none
COc1ccc(OCc2nc3ccccc3n2Cc2ccccc2F)cc1	none
O=C(O)CCC(=O)c1ccc2c(c1)OCCCO2	none
COC(=O)c1ccc(O)c(/C=N/N(CCO)C2=NS(=O)(=O)c3ccccc32)c1	none
NC(=O)c1ccccc1NC(=O)c1cccc(COc2ccc3c(c2)CCC3)c1	none
CS(=O)(=O)Nc1ccc(S(=O)(=O)NCC2CCCO2)cc1 (stereo not given)	U2OS ROS induce 96
Cn1nc(C(=O)N2CCCN(Cc3ccccc3Cl)C2)c2c1-c1ccccc1OC2	none

Bioassay records (PubChem)
